Hits are enriched below; roughly 7.6% of the tested compounds scored in any of these assays.
PLAP activator: activators of human placental alkaline phosphatase; P05187; purified PLAP enzyme, luminescent substrate read-out; active compounds read high; activation fold at 20 µM; actives 1.2% (n = 96,000); AID 696; in the data active = activation fold above about 2
M1 antagonist: antagonists of rat M1 muscarinic receptor; CHO-M1 cells, Fluo-4 calcium, ACh EC80 antagonist mode; active compounds read low; P08482; B-score at 10 µM; actives 3.4% (n = 64,000);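 active = calcium fluorescence response, raw or row-and-column corrected B-score, differing from the plate sample mean either way at a set confidence level, mostly lower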
Cav3 T inh: inhibitors of human Cav3.2 T-type calcium channel; O95180; B-score at 10 µM; actives 4% (n = 100,000); Cav3.2-expressing cells, Fluo-4 calcium fluorescence FDSS; active compounds read low;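 active = single-dose well whose peak fluorescence ratio is a statistical outlier from its plate by either plate-standardised score or position-corrected B-score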
M1 ag: M1 muscarinic receptor agonism. actives 3% (n = 64,000). AID 626. CHO-M1 cells, Fluo-4 calcium fluorescence, agonist mode; active compounds read high. B-score at 10 µM;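 active = fluorescence rise, raw or as B-score row- and column-corrected plate score, outside the 99.7% band of its plate's samples, either direction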
* hit, by the source's call; . = no result given.

SMILES | PLAP activator | M1 antagonist | Cav3 T inh | M1 ag
Brc1ccc(-c2nn3c(-c4ccncc4)nnc3s2)o1 | 1.1 | -3.1* | . | 0.92
O=c1c2ccccc2nc2c3ccccc3c(N3CCOCC3)nn12 | . | -1.2 | . | 2.8*
Cc1nc(N)sc1N=Nc1ccc(F)cc1 | 1 | . | 0.8 | .
CCOC(=O)c1[nH]c2ccc(OC)cc2c1NC(=O)NC(C)C | 0.9 | . | 1.2 | .
O=C(CN1CCCCC1)Nc1cccc([N+](=O)[O-])c1 | 0.9 | . | 0.39 | .
Cc1c(NC(=O)c2cc(-c3cccs3)on2)c(=O)n(-c2ccccc2)n1C | 0.9 | -0.82 | -0.7 | 0.12
CCOc1ccc2c(c1)C(c1ccc(C)cc1)=NNC(c1ccc(OC)cc1)=N2 | 1.5 | . | -1.2 | .
C=CCNC(=S)NNC(=O)C(CCC(C)C)CC(C)(C)O (centres undefined) | 2.7* | . | 0.44 | .
O=c1c(Cl)c(N/N=C/c2ccc(Br)cc2)cnn1-c1ccccc1 | 1.4 | . | . | .
CC1(C)CN=C(N2CCN(C3=NCC(C)(C)S3)CC2)S1 | 1.7 | -6.3* | . | 0.93
COCc1c(C)cc(C)c(/C=N/O)c1C | 1 | 12* | 0.093 | -1.6
Cc1cc(C(=O)CSc2nnc(N)s2)c(C)n1CCc1ccc(Cl)cc1 | 0.8 | -0.22 | -4.9* | 0.031
COc1ccc(-c2n[nH]c(C(F)(F)F)c2-c2cc3ccccc3o2)c(O)c1 | 2* | 0.13 | -0.91 | -0.15
COc1ccccc1-n1cnnc1SCC(=O)Nc1nc(C)c(Cl)cc1Cl | 1.4 | . | -0.24 | .
CCCN(CCC)C(=O)CSc1nc2ccccc2c(=O)n1CC1COc2ccccc2O1 (centres undefined) | 1.1 | . | -5.9* | .
Cc1cc(/C=C2\SC(=Nc3ccccc3)NC2=O)c(C)n1-c1ccc(S(N)(=O)=O)cc1 | 1.7 | . | 0.022 | .
O=C(COc1ccc(-c2nnco2)cc1)NC1CCCc2ccccc21 (centres undefined) | 1.6 | -0.02 | -0.01 | -0.91
CC(C)C(C(=O)Nc1sc2c(c1C#N)CCCCC2)N1C(=O)c2ccccc2C1=O (centres undefined) | 1.1 | . | -8.7* | .
CCCOc1cccc(-c2cc(C(=O)NNC(=S)NCC)c3ccccc3n2)c1 | 2.2* | . | . | .
CC(NC(=O)c1ccc(F)cc1)c1ccc2c(c1)CCCC2 (centres undefined) | 0.9 | . | -8.5* | .
O=C(CN1/C(=C(/O)c2ccccc2)C(=O)c2ccccc2S1(=O)=O)c1ccccc1 | 1.3 | . | -6.9* | .
CCOC(=O)c1c(C)[nH]c(C(=O)COC(=O)c2ccc(N3CCCC3=O)cc2)c1C | 1 | 0.28 | -0.025 | -0.49
O=C(COC(=O)Cc1cccs1)Nc1ccccc1 | 1.2 | -0.094 | 0.84 | 0.095
CCc1nccn1S(=O)(=O)c1ccc(Br)cc1Br | 0.8 | 0.12 | -1.2 | 0.07
CC(C)c1[nH]nc2c1C(Cc1ccccc1)C(C#N)=C(N)O2 (centres undefined) | 1.8 | -1.4 | -8.6* | -0.68
SMILES | PLAP activator | M1 antagonist | Cav3 T inh | M1 ag
COc1ccc(S(=O)(=O)NCCSCc2cccs2)cc1 | 0.5 | -0.48 | -5.2 | 1.5
Cc1ccc(-c2nnc3n2N=C(c2ccccc2Br)CS3)cc1 | 0.8 | 0.24 | -4* | 0.45
O=C(CN1CCOc2ccccc21)N1CCCC1 | . | 0.19 | . | -0.54
Cc1nc2nc(-c3ccco3)[nH]n2c(=O)c1C | 1 | . | 0.059 | .
Cc1nonc1NC(=O)CSc1nnc(-c2ccoc2C)n1-c1cccc(Cl)c1 | . | . | -4.4* | .
CCCC(=O)N1c2ccccc2C(N(C(C)=O)c2ccccc2)CC1C (centres undefined) | 1.3 | . | . | .
Cc1ccc(/C=N/Nc2ncc(Cl)cc2Cl)s1 | 2.8* | . | -3.7 | .
OCCNc1nc(Nc2ccccc2Oc2ccccc2)nc(N2CCCC2)n1 | . | . | -0.033 | .
COc1cccc(-c2nn(C)c3sc(C(=O)NCc4ccc5c(c4)OCO5)cc23)c1 | 2.2* | -1.2 | -1.8 | -0.62
O=C(NCc1ccccc1)C(Cc1ccccc1)N1C(=O)C2C3CCC(C3)C2C1=O (centres undefined) | 0.9 | . | -0.027 | .
CCOc1ccc(C2OC34CCCCC3C(C#N)(C#N)C2(C#N)C(=N)O4)cc1OC (centres undefined) | 1 | . | 1.8 | .
O=C(Nc1nn(Cc2ccc(Cl)cc2)cc1Br)c1ccc(COc2ccccc2Cl)o1 | 0.8 | . | -6.2* | .
Clc1cccc(COn2c(-c3ccc(Cl)cc3Cl)nc3ncccc32)c1 | 1.5 | . | -4.1* | .
COc1cccc(C(=O)Nc2ccc(Cl)c(C(F)(F)F)c2)c1 | 0.6 | . | -5.1* | .
CCN(CC)S(=O)(=O)c1cc(C(=O)Nc2cc(Cl)ccc2N2CCN(C)CC2)ccc1Cl | 1.6 | . | -7.6* | .
Cc1nonc1NCn1nnc2ccccc21 | 1 | . | -0.23 | .
Cc1ccc(NC(=O)CSc2nnc(Cc3cccn3C)n2-c2ccc(F)cc2)cc1 | 1.5 | -0.39 | -3.9* | -0.14
O=C(CSc1nc2ccncc2[nH]1)Nc1ccccc1C(F)(F)F | 1.9 | -1.3 | -0.89 | -0.51
COc1ccccc1N=c1scc(-c2ccc3c(c2)NC(=O)CO3)n1CC1CCCO1 (centres undefined) | 1.7 | -0.27 | -3.9* | 2.8
Cc1nc(CSc2ccc(Cl)cc2)cc(NCc2ccccc2)n1 | 1.8 | . | -8.3* | .
CCc1ccccc1NC(=O)CSc1nnc([C@@H]2CCCN2C(=O)OC(C)(C)C)o1 | 2.1* | -0.012 | 0.043 | 0.59
CC(C)CCSc1nc(N2CCOCC2)c2c(c1C#N)CC(C)(C)OC2 | 1.3 | 1.2 | -3.8* | -0.92
CCCCNc1ccccc1C(=O)OCC(=O)Nc1ccc(S(N)(=O)=O)cc1 | 2.1* | . | 0.075 | .
COc1cccc(CN2CCN(C(=O)c3cccc4ccccc34)CC2)c1OC | 1.6 | 0.46 | -4.5* | -0.47
CC(C)OC(=O)c1cc2c(ccn2C)n1CC(=O)N1CCC(Cc2ccccc2)CC1 | 1.1 | . | -7.9* | .
SMILES | PLAP activator | M1 antagonist | Cav3 T inh | M1 ag
Oc1ccc(-n2cnnn2)cc1 | 1.1 | . | . | .
Cc1cc(C(=O)CSc2nnc(Nc3ccccc3)s2)c(C)n1CC1CCCO1 (centres undefined) | 0.8 | -0.21 | -1.6 | -0.31
Cc1cc(C)nc(NC2=NCC(=O)N2c2ccc3c(c2)OCCO3)n1 | 2* | -1.4 | -1.1 | -0.38
O=C(NCc1ccccc1)N1CCn2c(nc3ccccc32)C1 | . | 0.99 | 1.1 | 0.0044
CCOC(=O)c1nn(-c2ccc(Br)cc2)cc1C(=O)c1cccc2ccccc12 | 1 | . | -1.4 | .
CC1=CC(C#N)(C#N)C(C#N)(C#N)C(c2ccccc2)N1 (centres undefined) | 1.6 | -0.28 | -2.3 | 25*
CC(C)(C)c1nn(-c2ccccc2)c2[nH]c(=O)c(CNc3ccc4c(c3)OCCO4)cc12 | 1.7 | . | -0.094 | .
Cc1ccc(-c2ccc(/C=C(\C#N)C(=O)Nc3cc(C)nn3-c3ccccc3)o2)cc1 | 0.9 | . | -6.6* | .
Cc1oc(-c2ccccc2F)nc1CS(=O)(=O)CC(=O)N1CCc2ccccc21 | 0.9 | -0.31 | -4.7* | -0.036
COc1ccc(OC)c(NC(=O)CSc2nnc(C3CCCCC3)n2-c2ccccc2)c1 | . | . | -7.4* | .
Clc1cccc(-c2nnc(SCc3nc4ccccc4[nH]3)n2Cc2ccco2)c1 | 2.2* | . | -5.4* | .

Compound activity from PubChem.
